# KB-3-1 cytotox: qHTS assay for MDR1-selective chemotherapeutics: Primary screen using the parental adenocarcinoma cell KB-3-1; hit rate 1.4% among 400,000; KB-3-1 viability, CellTiter-Glo ATP luminescence, 72 h; Potency, µM (top dose mostly 46.1 µM), actives largely listed as cytotoxic; AID 1347075, 2019; also: potency is read from the fitted curve at half-maximal effect; % is scaled to controls: 0 for no effect and ±100 for the full control effect; nearly all actives have a fitted effect of over 60% in size
#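 Cytotoxicity in the drug-sensitive parental line KB-3-1 was scored as loss of CellTiter-Glo luminescence following 72 h incubation with compound. Values come from curve fitting of normalized concentration-response data.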
# ASM inhibitor: Inhibitors of Secretory Acid Sphingomyelinase (S-ASM): qHTS. Sphingomyelin phosphodiesterase (Homo sapiens), P17405. placental ASM, HMU-PC fluorogenic substrate, 60 min. Potency, µM (highest dose often 57.5 µM), for the others: at the highest dose activity change, negative = inhibition, actives largely listed as inhibitors. hit rate 0.006% among 340,000; also: potency is read from the fitted curve at half-maximal effect
# Target sequence (P17405 47-631 limits assumed): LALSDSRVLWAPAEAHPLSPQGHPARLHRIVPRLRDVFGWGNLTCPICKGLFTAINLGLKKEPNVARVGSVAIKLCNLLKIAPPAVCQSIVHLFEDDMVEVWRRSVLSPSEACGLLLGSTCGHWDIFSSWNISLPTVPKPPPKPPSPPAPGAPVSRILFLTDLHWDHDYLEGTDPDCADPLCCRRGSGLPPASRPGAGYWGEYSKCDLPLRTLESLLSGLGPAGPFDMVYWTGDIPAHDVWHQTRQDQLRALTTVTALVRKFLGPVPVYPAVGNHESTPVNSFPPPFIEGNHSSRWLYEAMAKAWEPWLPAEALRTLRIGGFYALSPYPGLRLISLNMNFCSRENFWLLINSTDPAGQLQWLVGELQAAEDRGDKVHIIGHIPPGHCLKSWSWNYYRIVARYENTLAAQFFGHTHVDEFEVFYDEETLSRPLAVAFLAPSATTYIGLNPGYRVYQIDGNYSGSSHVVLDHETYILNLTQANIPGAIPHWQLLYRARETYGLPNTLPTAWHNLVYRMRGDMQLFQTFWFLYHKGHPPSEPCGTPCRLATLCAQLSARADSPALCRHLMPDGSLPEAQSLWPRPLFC
#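 Fluorogenic HMU-PC substrate (9 uM final) is turned over by placental ASM in 60 min at 37 C after a 10 min compound preincubation. Reaction ended by alkaline stop (pH 10), with fluorescence read at 386/447 nm.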
# SW480 rereplic: A quantitative high throughput screen for small molecules that induce DNA re-replication in SW480 colon adenocarcinoma cells | SW480 DNA re-replication, Hoechst DNA content imaging, 48 h | Potency, µM (titrated, usually from 46.1 µM), inactives show top-dose re-replication activation, usual class: activators | hit rate 1.8% among 340,000 | AID 624297, 2012; also: potency is read from the fitted curve at half-maximal effect; % of control where 0% means no effect; nearly all actives have a fitted effect of over 55% in size
#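 Quantitative HTS format with DMSO vehicle controls; 48 hr drug incubation at 37 C, then 40 min Hoechst staining and scanning imager measurement at 405 nm excitation.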
# KB-V1 cytotox: qHTS assay for MDR1-selective chemotherapeutics: Primary screen using the drug-selected MDR subline cells KB-V1; KB-V1 MDR cells viability, CellTiter-Glo, 72 h; Potency, µM (series often up to 46.1 µM), usual class: cytotoxic; hit rate 3.4% among 400,000; AID 1347076, 2019; also: potency is read from the fitted curve at half-maximal effect; % is scaled to controls: 0 for no effect and ±100 for the full control effect; nearly all actives have a fitted effect of over 60% in size
#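 Drug-selected KB-V1 cells, grown in DMEM lacking phenol red with 10% FBS, receive compound titrations; after three days at 37 degrees C, surviving cell ATP is quantified by CellTiter-Glo luminescence and responses normalized and curve-fitted.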
# Giardia kill: Small Molecules that selectively kill Giardia lamblia: qHTS | Giardia lamblia trophozoite viability | activity change, % at 7.66 µM, hits read low | hit rate 0.15% among 340,000; in the data active = activity change below about -80%; inconclusive = between about -30% and that limit;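 also: parasites exposed to compound for two days anaerobically before the ATP read; % is scaled to controls: 0 for no effect and ±100 for the full control effect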
#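 Compounds were tested on trophozoites seeded at 100 cells/well and held 48 hrs at 37 deg C anaerobically. An ATP-based luminescent kit measured the remaining live cells.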
# MCF10A rerep: A quantitative high throughput screen for small molecules that induce DNA re-replication in MCF 10a normal breast cells; MCF 10A DNA re-replication, Hoechst nuclear intensity, 48 h; Potency, µM (series often up to 46.1 µM), for the others: top-dose activity, positive = re-replication, hits mostly activators; hit rate 2.9% among 350,000; AID 624296, 2012; also: potency is read from the fitted curve at half-maximal effect; % of control where 0% means no effect; nearly all actives have a fitted effect of over 50% in size
# The depositor's hits bear a star; i = inactive; ? = inconclusive; . = no result given; [ ] = dose if it differs, or a comment. Shown are actives, neighbours in structure and some others; about 6.9% of the full set was active somewhere. Unless noted, calls follow the shape of the dose curve; as a rule, active = well fitted curve in the direction sought with a large enough effect; inconclusive = small, poorly fitted or top-dose-only effect, or another doubt; inactive = no such curve, though single readings can be large; an effect the other way counts as inactive or inconclusive.
SMILES,KB-3-1 cytotox,ASM inhibitor,SW480 rereplic,KB-V1 cytotox,Giardia kill,MCF10A rerep
Cc1ccc(NC(=O)N2CCC(N3CCN(Cc4ccccc4)C(=O)C3=O)CC2)cc1Cl,i,.,.,?,.,.
CCSc1ccccc1C(=O)n1nnc2ccccc21,?,-0.7%,?,i,11.7,15.8µM*
CC(C)(C)C(=O)N1CCN(c2ncnc3scc(-c4ccccc4)c23)CC1,?,-2.9%,24.1%,14.6µM*,17.8,7.6%
CC1(C)CC2CC(C)(CN2S(=O)(=O)c2ccc(C(=O)Nc3ccc(Cl)c(S(=O)(=O)N4CCOCC4)c3)cc2)C1 (centres undefined),2.91µM*,-7.4%,15.3%,2.91µM*,-6.4,-1.5%
CCOC(=O)N1CCN(c2ncnc3scc(-c4ccc(Cl)cc4)c23)CC1,i,-17.0%,-4.1%,?,-7.2,-10.4%
CC1CCN(S(=O)(=O)c2ccc3nc(-c4ccccn4)cc(C(=O)NCCN(C)Cc4ccccc4)c3c2)CC1,?,-1.9%,0.2%,i,-3.2,0.731µM*
CC(C)c1ccc(NC(=O)CSC2=Nc3ccccc3C3=NC(CC(=O)NCCc4ccccc4)C(=O)N23)cc1 (centres undefined),i,.,.,i,.,.
Cc1[nH]nc2c1-c1nc3ccccc3nc1C(C)(C)C2,?,17.4%,?,18.4µM*,0.3,?
COc1ccccc1CNC(=O)CN1C(=O)CCn2nc(-c3ccccc3)cc21,i,.,.,i,.,.
COc1ccccc1C1=NC(c2ccccc2)CN1c1ccccc1 (centres undefined),i,i,6.51µM*,i,-0.9,5.17µM*
CN1CCN(C2Cc3ccccc3Sc3cc(C(F)(F)F)ccc32)CC1 (centres undefined),i,-11.9%,?,i,4.3,?
Cc1cc(C)n2nc(SCC(=O)Nc3ccc(F)c(F)c3F)nc2n1,i,-0.4%,-2.0%,i,-9.7,-4.6%
O=C(Nc1c(F)c(F)c(F)c(F)c1F)NC1CCCCC1,i,-0.7%,3.8%,16.4µM*,3.4,2.0%
Cc1ccc(S(=O)(=O)NCCN=C(CN2CCCC2)NS(=O)(=O)c2ccc(C)cc2)cc1,i,5.0%,6.6%,6.51µM*,11.4,0.6%
CCCCc1c(-c2cccc(F)c2)ncn1CCc1ccccc1OC,?,.,.,11.6µM*,.,.
Cc1ccc(NC(=O)c2ccc(S(=O)(=O)NCc3ccco3)cc2)nc1,20.6µM*,3.4%,20.6µM*,?,25.0,?
CC(=C(CCOP(=O)(O)O)SC(=O)c1ccccc1)N(C=O)Cc1cnc(C)nc1N,.,.,-18.1%[20.6 µM],.,.,1.4%[20.6 µM]
c1ccc2c(N=NN3CCCCC3)ccnc2c1,?,.,.,i,.,.
N#C/C(=C\c1c(N2CCCCC2)nc2ccccn2c1=O)C(=O)NCc1ccco1,?,16.1%,6.6%,2.91µM*,-10.0,-33.2%
Cc1cccc2cc(C#N)c(SCC(=O)N3CCC(C)CC3)nc12,i,-5.9%,2.0%,?,2.8,14.4%
COc1cc(-c2nc3ccccn3c2NCC2CCCO2)ccc1O (centres undefined),i,93.9%,-3.7%,?,0.1,-21.7%
Cc1ccc(S(=O)(=O)n2nccc2-c2c(-c3ccccc3)noc2C)cc1,?,4.3%,13µM*,?,-2.5,11.6µM*
CCCc1ccc(OCc2ccc(C(=O)N3CCSCC3)o2)cc1,?,-5.9%,4.3%,i,4.4,3.4%
O=C1NC(=Nc2ccc(F)cc2)SC1Cc1ccc(F)cc1 (centres undefined),i,-1.9%,-7.1%,?,-2.0,-0.8%
O=C(CN(C1CCCCC1)S(=O)(=O)c1ccc(F)cc1)NCC1CCCO1 (centres undefined),4.61µM*,-14.2%,1.16µM*,?,-84.1*,?
CN(C)c1ccc(C=C2SC(=S)N(Cc3ccco3)C2=O)cc1,i,.,.,i,.,.

# From PubChem
